Screens from PubChem.
hgDAF-12 ag: H. glycines DAF-12 receptor agonists, primary screen, cell-based, luminescence, HEK293, GAL4 fusion, UAS-luciferase; Nuclear hormone receptor DAF-12 (Heterodera glycines), GAL4 fusion; HEK293 GAL4-hgDAF12 UAS-luciferase reporter, agonist luminescence; normalized to butyrate control; activation, % at 6.8 µM; actives 1.8% (n = 370,000); AID 687014, 2013;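 active means activation above a cutoff set at the mean of all screened compounds plus 3 SD, cut at about 10% in these data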;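 further: 0% = DMSO wells and 100% = sodium butyrate wells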
SMARCA2 activ: SMARCA2 (BRM) function activators, primary screen, cell-based, luminescence, high throughput. MG213 cells, MMTV-luciferase reporter, dexamethasone, overnight. activation, % at 9.1 µM. actives 1% (n = 370,000); in the data active means activation above about 7.8%;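 further: 0% = vehicle wells and 100% = reference activator wells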
DAX1 inh-1: DAX1 (NR0B1) inhibitors on StAR promoter, primary screen, cell-based, luminescence, SF-1 (NR5A1), full-length DAX-1. actives 1.1% (n = 370,000). HEK293T StAR-luciferase reporter, SF-1/DAX-1 repression relief. inhibition, % at 6.8 µM;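 active means inhibition above the mean over all tested compounds plus 3 SD, cut at about 3.6% in these data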;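 further: 0% = DAX-1 cells with DMSO and 100% = cells lacking DAX-1 with DMSO; higher inhibition means more luminescence from relief of DAX-1 repression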
hcDAF12 agonist: H. contortus DAF-12 nuclear receptor activators, primary screen, cell-based, luminescence, HEK293, lit1-tk-luc reporter | actives 1.4% (n = 370,000) | HEK293 hcDAF-12 lit1-tk-luc reporter; 0% DMSO, 100% Δ7-dafachronic acid | activation, % at 6.8 µM;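 active means activation above the mean of all tested compounds plus 3 SD, cut at about 5.5% in these data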;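 further: 100% = response to 3 µM Δ7-dafachronic acid high control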
DAX1 inh-2: DAX1 (NR0B1) inhibitors, primary screen, cell-based, HEK293, Gal4-DAX1, luciferase luminescence | HEK293 Gal4-DAX1 luciferase reporter | inhibition, % at 6.75 µM | actives 0.99% (n = 340,000) | AID 504766, 2011;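 active means inhibition above the mean over all tested compounds plus 3 SD, cut at about 4.2% in these data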;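 further: 0% = DAX1-transfected cells with DMSO and 100% = empty-vector control cells with DMSO; inhibition shows as a rise in luminescence from relieved DAX1 repression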
Target sequence (P51843 207-470 limits assumed): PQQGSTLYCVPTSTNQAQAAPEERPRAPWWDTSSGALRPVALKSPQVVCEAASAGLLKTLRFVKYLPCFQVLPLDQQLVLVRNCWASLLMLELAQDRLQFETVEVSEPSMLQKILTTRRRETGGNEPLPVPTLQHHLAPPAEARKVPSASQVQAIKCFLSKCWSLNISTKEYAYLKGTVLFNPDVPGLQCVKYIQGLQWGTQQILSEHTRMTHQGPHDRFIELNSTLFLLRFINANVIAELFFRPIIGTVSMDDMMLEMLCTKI
ssDAF12 agonist: S. stercoralis DAF-12 nuclear receptor activators, primary screen, cell-based, luminescence, HEK293, GRIP1 co-expression, lit1-tk-luc; activation, % at 6.8 µM; AID 652126, 2013; actives 1% (n = 370,000); HEK293 ssDAF-12/GRIP1 lit1-tk-luc reporter; % of 3 µM dafachronic acid response; Nuclear hormone receptor DAF-12 (Strongyloides stercoralis);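 active means activation above the mean over all tested compounds plus 3 SD, cut at about 0.9% in these data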;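 further: 0% = DMSO-only wells and 100% = 3 µM delta7-dafachronic acid wells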
Starred values were filed as active, the others as inactive; · = no result given. Only some compounds are listed: those with a hit (about 4.8% of all), similar ones and a draw of the others.

SMILES | hgDAF-12 ag | SMARCA2 activ | DAX1 inh-1 | hcDAF12 agonist | DAX1 inh-2 | ssDAF12 agonist
NC(=O)c1sc2nc(-c3cccnc3)ccc2c1N | 3 | 7 | 0 | 0 | · | -1
O=C(Nc1ccccc1)c1cc(-c2ccccc2Cl)no1 | 10 | 5 | 3 | 1 | 4.3* | 0
Cc1ccc(Nc2cc(C)nc(-c3ccccc3O)n2)cc1 | 13* | 4 | 0 | 0 | 2 | -1
COc1ccc(/C=C/c2cc(=O)c3cc(Cl)ccc3o2)cc1 | 0 | 3 | 0 | 5 | -2 | -2
O=C(Cn1nnc(N2CCCCC2)n1)NN=Cc1ccccc1O | -4 | -6 | 1 | 1 | · | -2
Nc1c(/C=C2\C=Nc3ccccc32)c(=O)nc2sc(CC(=O)N3CCOCC3)nn12 | 6 | -1 | 3.7* | 5 | 1 | 0
CC(=O)Nc1cccc(NC(=O)CCc2ccccc2)c1 | 1 | 1 | 0 | -1 | 1 | -1
Cc1ccc(C)c(NC(=S)NCCCN2CCOCC2)c1 | 3 | 1 | 1 | -1 | 0 | 0.9*
COc1ccc(N2CC(O)=C(c3nc(-c4ccccc4)cs3)C2=N)cc1 | 2 | -4 | 0 | 1 | -1 | -1
CCOC(=O)N1CCN(C(=O)C[C@H]2C[C@@]3(C(=O)OC)C(=C[C@H](C(C)C)O[C@@H]3C3CC3)N(CCC3=CCCCC3)C2=O)CC1 | -3 | -5 | 0 | -4 | · | -1
O=C(O)C1CC=CCC1C(=O)NCc1cn2ccccc2n1 (stereo unspecified) | 1 | 0 | 0 | 0 | 0 | 1.1*
Cc1cc(C(=O)CSc2nc3ccc(Cl)cc3[nH]2)c(C)n1C | -2 | -2 | 0 | 1 | 0 | -1
CCOC(=O)c1ccc(N/C=C/C(=O)c2ccccc2)cc1 | 12* | 1 | 1 | 1 | 2 | -1
CCOCC(=O)N1CCc2ccccc21 | 2 | 2 | 0 | 5 | -1 | 0
Cc1ccc(OCCSc2nc3ncnc(N)c3[nH]2)cc1 | 0 | -3 | 1 | -1 | 4.3* | -2
Cn1c(=O)cc(OCCCC(=O)NCc2ccco2)c2ccccc21 | 2 | 2 | 1 | -1 | 1 | -1
O=C(Nc1c(-c2ccccc2)nc2ccccn12)c1ccco1 | -2 | 0 | 0 | -1 | 1 | -2
O=c1cc(-c2ccsc2)oc2cc(-c3ccc4c(c3)OCO4)ccc12 | 0 | 0 | 0 | 1 | 4.7* | -2
COC(=O)CN(Cc1cn(Cc2ccccc2)nn1)S(=O)(=O)c1ccccc1Br | 4 | -2 | -1 | 1 | · | -1
COc1cccc(/C=C/C(=O)c2ccc[nH]2)c1 | 6 | 2 | 1 | 3 | 2 | 1.2*
Cc1ccc(NC(=S)NNC(=O)CSc2nnc(-c3ccc(C)cc3)n2C2CCCCC2)cc1 | 0 | -2 | -1 | -4 | · | -1
Cc1ccc2nc(-c3cccc(Br)c3)c(Cc3cccc(F)c3)n2c1 | 11* | 4 | 4.3* | 2 | · | 0
O=C(NCCCN1CCOCC1)c1ccc(Cl)cc1[N+](=O)[O-] | 0 | 2 | 0 | 0 | 4.6* | -1
C=CCn1c(C)cc(C(=O)CSc2nc(N)cc(N)n2)c1C | 4 | 5 | 0 | 3 | 4.6* | 0
CCc1ccccc1Nc1ccc(C(=O)O)cc1N | 7 | 1 | 0 | 2 | 6.6* | -2
SMILES | hgDAF-12 ag | SMARCA2 activ | DAX1 inh-1 | hcDAF12 agonist | DAX1 inh-2 | ssDAF12 agonist
CCOc1ccc(CCN2C(=S)N([C@@H](CC(C)C)CN3CCCC3CN3C(=S)NC[C@@H]3CC(C)C)C[C@@H]2CC(C)C)cc1 (stereo partly specified) | 0 | 1 | 4.4* | 0 | 1 | -1
Cn1nnc2cc(C(=O)Nc3ccccc3F)ccc21 | 1 | 3 | 1 | 0 | -2 | 0
Cc1cccc(C)c1NC(=O)C(c1ccccc1)n1c(=O)c(-c2cc3ccccc3[nH]2)nc2ccccc21 (stereo unspecified) | 1 | -3 | 1 | 3 | · | 0
CCC(C(=O)Nc1ccccc1N1CCCC1)c1ccccc1Cl (stereo unspecified) | 1 | -3 | -2 | -2 | · | -1
COc1ccc(/C=C/C(=O)c2oc3ccc(F)cc3c2C)cc1 | · | · | · | · | 0 | ·
O=C(CCCC(=O)N1CCN(c2ccccc2F)CC1)c1ccccc1 | 8 | 4 | 2 | 0 | 17* | 0
COc1ccc2nc(NN=Cc3cccc(C)n3)cc(C)c2c1 | 0 | 4 | 1 | -1 | · | 0
Cc1ccc(-c2ccc(C(=O)NCc3ccccc3)o2)c2ccccc12 | -1 | -1 | -1 | -2 | 0 | -2
Cc1ccc(C(=O)Nc2ccc3nc(C)sc3c2)o1 | 11* | 3 | 4.0* | 3 | 2 | -1
CN1CCN(C(=S)c2ccc(-c3cccc([N+](=O)[O-])c3)o2)CC1 | 10 | 7.9* | 2 | 6.5* | 7.9* | -1
COc1ccc2c(c1OC)C(=O)N(c1ccccn1)C2 | 13* | 6 | 2 | 5.8* | 1 | 1.3*
O=C(NNC(=S)Nc1ccccc1)c1cc(Br)ccc1Cl | 4 | -2 | 0 | 6.1* | 0 | 0
CCOC(=O)CC1C(=O)NCCN1C(=O)c1ccc(Cl)cc1 (stereo unspecified) | -1 | -3 | 0 | 0 | 0 | -1
O=C(c1cccc(Oc2ccccc2)c1)N1CCC(Oc2cccnc2)CC1 | -4 | -1 | -1 | -2 | · | -2
Nc1ccn([C@@H]2O[C@H](C(=O)N3CCN(C(=O)N4CCCCC4)CC3)[C@@H](O)[C@H]2O)c(=O)n1 | 0 | -3 | 1 | -1 | · | -1
Cc1ccc(C2=CSC3=NCCN23)cc1 | 0 | 0 | 0 | 0 | 1 | 1.9*
COC(=O)C(C)Oc1ccc2cc(-c3ccccc3)c(=O)oc2c1 (stereo unspecified) | 0 | -1 | 0 | 1 | 0 | -1
C#CCNC(=O)C[C@H]1C[C@@]2(C(=O)OC)C(=C[C@H](C3CCCC3)O[C@@H]2C)N(Cc2ccc(Cl)cc2Cl)C1=O | -1 | -4 | -1 | -3 | · | -1
CC(=O)c1ccc(NC(=O)Nc2cccnc2)cc1 | 5 | 5 | 4.1* | 1 | 0 | 0
O=C(CSc1ncnc2c1cnn2-c1ccccc1)NC1CCCC1 | 2 | -2 | 1 | 5.7* | 1 | 0
Cn1c(=NC(=O)c2ccccc2[N+](=O)[O-])sc2cccc(F)c21 | 13* | 4 | 3 | 0 | 3 | -1
CC(=O)Nc1ccccc1Oc1ccccc1 | -4 | 1 | 2 | -1 | -1 | -2
CCNS(=O)(=O)c1ccc2c(c1)NCC2 | -3 | -1 | 0 | -2 | 0 | 1.7*
